Source: PubChem BioAssay (National Center for Advancing Translational Sciences (NCATS))
This is a sample that favours compounds with a hit; in the whole collection about 2.4% have one here.
Cruzain Triton: cruzain (T. cruzi) inhibition with detergent; P25779; 200,000 compounds, 0.43% hits; purified cruzain, Z-FR-AMC fluorescence, 0.01% Triton; AID 1478; Potency, µM, usual class: inhibitors; note: nearly all actives have a fitted effect of over 40% in size
Target sequence (P25779 123-467 limits assumed): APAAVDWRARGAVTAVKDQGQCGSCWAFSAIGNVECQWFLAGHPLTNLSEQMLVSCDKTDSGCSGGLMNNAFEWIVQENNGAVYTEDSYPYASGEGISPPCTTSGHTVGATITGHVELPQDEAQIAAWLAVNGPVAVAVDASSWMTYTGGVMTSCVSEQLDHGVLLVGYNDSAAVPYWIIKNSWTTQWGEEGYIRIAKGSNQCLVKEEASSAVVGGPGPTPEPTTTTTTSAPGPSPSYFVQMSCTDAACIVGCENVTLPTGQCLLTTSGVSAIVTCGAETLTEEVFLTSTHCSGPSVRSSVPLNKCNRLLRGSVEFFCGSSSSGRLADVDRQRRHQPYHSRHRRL
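Z-FR-AMC hydrolysis (2 uM substrate) by cruzain (1.5 nM) monitored kinetically at ex 360/em 450 nm after 15 min room-temperature compound exposure; 0.01% Triton X-100, pH 5.5, 5 mM DTT.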
Cruzain inh noDet: inhibitors of Trypanosoma cruzi cruzain without detergent | 200,000 compounds, 2.3% hits | P25779 | Potency, µM, actives largely listed as inhibitors | AID 1476 | purified cruzain, Z-FR-AMC fluorescence, no detergent; note: nearly all actives have a fitted effect of over 40% in size
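Purified cruzain at 1.5 nM, pre-incubated 15 min with compound at room temperature in 100 mM sodium acetate pH 5.5, 5 mM DTT, 0.00005% Triton X-100. Reaction started with 2 uM Z-FR-AMC; AMC fluorescence increase over 60 s gives rate.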
Of the large screens only hits and unclear results are named; the others gave an inactive call; ! = not active in a repeat. Calls come from the whole dose curve; as a rule, active = well fitted curve in the direction sought with a large enough effect; inconclusive = small, poorly fitted or top-dose-only effect, or another doubt; inactive = no such curve, though single readings can be large; an effect the other way counts as inactive or inconclusive.

O=C(c1ccco1)N1CCN(c2c(-c3ccccc3)c3cc(Cl)ccc3[nH]c2=O)CC1	Cruzain inh noDet inconclusive
COc1cccc(-c2cc(C(=O)Nc3ccc(Br)c(C)c3)[nH]n2)c1	Cruzain inh noDet 13µM
COc1ccc2[nH]c3c(NCCCN4CCCC4=O)ncnc3c2c1	Cruzain Triton inconclusive
COc1ccc(NS(=O)(=O)c2ccc(NC(=O)N3CCCC3)cc2)cc1	none
CCOc1ccc(NC(=O)CCSc2nc(-c3ccc4c(c3)OCO4)cc(C(F)(F)F)n2)cc1	none
Cc1cccc(NC(=O)CSc2nc3ccc(NC(=O)COc4ccc(Cl)cc4)cc3s2)c1	Cruzain inh noDet 7.9µM
Cc1ccccc1NC(=O)Cn1c(=O)n(Cc2ccccc2)c(=O)c2sc3ccccc3c21	none
CC1Cc2ccccc2N1c1nc(C2CC2)nc2c1nnn2Cc1ccccc1 (configuration not stated)	Cruzain inh noDet 20µM
O=C(Nc1ccccc1Cl)[C@H](CSCc1ccccc1)N1Cc2ccccc2C1=O	none
CC(C)CCNC(=O)c1ccc2c(c1)N(Cc1cccc(Cl)c1)C(=O)c1ccccc1S2	Cruzain inh noDet inconclusive
Cc1ccc(Cc2cnc(NC(=O)/C(C#N)=C/c3ccc(-c4ccccc4[N+](=O)[O-])o3)s2)cc1	Cruzain inh noDet 10µM
Cc1ccc(C2C(C#N)=C(N)Oc3n[nH]c(-c4cccs4)c32)cc1 (configuration not stated)	Cruzain inh noDet 32µM
O=S(=O)(c1ccccc1)n1nc(-c2ccco2)nc1NCc1ccccc1	none
COC(=O)c1ccc(CSc2nc3c([nH]c4ccccc43)c(=O)n2-c2cccc(OC)c2)o1	Cruzain inh noDet 25µM
CCOC(=O)c1c(-c2ccc(C)cc2)csc1NC(=O)c1cc(=O)c2ccc(C)cc2o1	none
O=C1CCc2cc(S(=O)(=O)NC(C(=O)Nc3cccc(F)c3)c3ccccc3)ccc2N1 (configuration not stated)	none
CCOC(=O)NC(=O)CSc1nc(C)cc(C(F)(F)F)c1C#N	none
Cc1ccc(C2=N/C(=C\c3c(C)nn(-c4ccccc4)c3N3CCCC3)C(=O)O2)cc1	Cruzain Triton 1µM, Cruzain inh noDet 1.6µM
COc1cccc(-c2cc(C(=O)Nc3ccc(F)cc3)[nH]n2)c1	Cruzain inh noDet inconclusive
COC(=O)c1nn(-c2ccccc2)c(Cl)c1/C=N/OCc1ccc(Cl)cc1Cl	none
CC(=O)c1cccc(NC(=O)Nc2c(C)n(C)n(-c3ccccc3)c2=O)c1	none
NC1=NC2(CCCCC2)N=C(Nc2ccc(Br)cc2)N1	Cruzain Triton 28.2µM, Cruzain inh noDet 20µM
Cc1ccc(C(=O)Nc2ncc(Cc3ccccc3)s2)o1	none
S=C(c1ccc(-c2cccc(Cl)c2)o1)N1CCOCC1	none
COc1ccc(NC(=O)C2CCN(c3ccc(Sc4ccc(C)cc4)nn3)CC2)cc1	none
COc1ccc(NC(=S)N(CCc2c(C)[nH]c3ccc(C)cc23)Cc2ccco2)cc1	Cruzain inh noDet inconclusive
CCOC(=O)c1ccc(NC(=O)c2cc3cc(C)ccc3n2C)cc1	none
Cc1nn(C)c(C)c1/C=C1/SC(=S)NC1=O	none
CC(C)C(NC(=O)OCc1ccccc1)C(=O)OCC(=O)N1CCCCC1 (configuration not stated)	none
C/C(CCN1CCc2nc(-c3ccccc3)c(-c3ccccc3)cc2C1)=N\O[C@@H](C)c1cc(-c2c(C)cc(C)cc2C)no1	Cruzain inh noDet 20µM
COc1cc(/C=N/N=C(/N)c2nonc2N)cc(Br)c1OCc1ccccc1C	none
CSCCC(NC(=O)c1ccccc1)C(=O)OCC(=O)Nc1ccc(C)c(Cl)c1 (configuration not stated)	Cruzain Triton 14µM
CCOC(=O)C1=C(CSc2nc(-c3ccccc3)ccc2C#N)OC(N)=C(C#N)C1c1cccnc1 (configuration not stated)	Cruzain inh noDet inconclusive
CCSc1nnc(NC(=O)COc2cccc3ccccc23)s1	Cruzain inh noDet 12.6µM
COc1ccccc1CNC(=O)C1CCN(Cc2cc3ccccc3n2Cc2cccc(C)c2)CC1	none
COc1cc(NC(=O)Cn2cc(C(=O)c3ccc(F)cc3)c(=O)c3ccc(C)nc32)cc(OC)c1	none
CCc1ccc(C(=O)N2CCC(c3nc(-c4ccc(S(=O)(=O)N5CCCC5)cc4)no3)CC2)cc1	none
O=C(CCN1CCCCC1)c1ccc2c(c1)OCCO2	none
CCc1cc2c(nc1CC)CCN(CC/C(C)=N/O[C@@H](C)c1cc(-c3c(C)cc(C)cc3C)no1)C2	none
COc1ccc(Nc2c(-c3ccc(C)o3)nc3ccc(Cl)cn23)cc1	none
CCOc1ccc(NC(=O)CSc2nc(C)cc(C)n2)cc1	none
COc1ccc(N2CCN(c3oc(Cc4cccc5ccccc45)nc3C#N)CC2)cc1	Cruzain inh noDet 15.8µM
Nc1c(S(=O)(=O)c2ccccc2)c2nc3ccccc3nc2n1/N=C/c1cccc(O)c1	none
O=C(O)CCC[C@H](O)\C=C/C=C/C=C/[C@H](O)C/C=C\CCCCCO	none
Cc1cc(C)cc(C(=O)NC(=S)Nc2ccc(-c3cc4ccccc4oc3=O)cc2)c1	Cruzain inh noDet 10µM
CCOC(=O)c1c(NC(=O)C2c3ccccc3Oc3ccccc32)sc(C(C)=O)c1C	Cruzain inh noDet inconclusive
COc1ccc(-c2csc(Nc3cccnc3)n2)cc1	Cruzain inh noDet inconclusive
O=C(CCN1CCCC1Cc1ccccc1)c1ccc2c(c1)OCCO2 (configuration not stated)	Cruzain Triton 25µM, Cruzain inh noDet 20µM
Cc1cc(C(=O)COC(=O)c2ccc(N)c([N+](=O)[O-])c2)c(C)n1-c1ccc2c(c1)OCO2	Cruzain inh noDet 13µM
CCCCCc1ccc(-c2ccc(/C=C/C(N)=O)cc2)nc1	Cruzain inh noDet 13µM
Cc1cc(C(=O)CN2C(=O)NC(c3ccccc3)(c3ccccc3)C2=O)c(C)n1Cc1ccco1	Cruzain inh noDet inconclusive
O=C(Nc1nnc(CC2=CCCCC2)s1)c1cccs1	none
O=C(Nc1ncc(S(=O)(=O)c2ccc([N+](=O)[O-])cc2)s1)c1ccc2ccccc2c1	Cruzain inh noDet 20µM
O=C(COC(=O)CNC(=O)c1ccc(Cl)cc1)Nc1ncc(C(F)(F)F)cc1Cl	Cruzain Triton 7.9µM, Cruzain inh noDet 4µM
CCOC(=O)c1cc(-c2ccccc2)sc1NC(=O)CC(C)C	none
O=C(NCCc1ccc(Cl)cc1)c1ccc2c(c1)N(Cc1cccc(Cl)c1)C(=O)c1ccccc1S2(=O)=O	Cruzain inh noDet 10µM
COc1ccc(-c2cnnc(N/N=C/c3ccc(OC)c(OC)c3)n2)cc1	none
O=C(c1ccccc1Cl)N(Cc1ccco1)Cc1ccco1	none
Cc1cccc(N2CCN(C(c3ccccc3)c3nnc(-c4ccccc4F)o3)CC2)c1C (configuration not stated)	none
COc1ccc(-n2c(C)cc(C(=O)COC(=O)Cc3n[nH]c(=O)c4ccccc34)c2C)cc1	Cruzain inh noDet inconclusive
OC[C@@H](O)[C@@H](O)[C@@H](O)[C@@H](O)c1nc2ccc(Cl)cc2[nH]1	none
CCOC(=O)c1c(S(=O)(=O)N2CCC(C(=O)N3CCN(c4cc(C)ccc4C)CC3)CC2)c(C)n(C)c1C	none
Cc1nn(Cc2ccc(Cl)c(Cl)c2)c(C)c1NC(=O)c1sc2ccccc2c1Cl	Cruzain inh noDet 16µM
COc1ccc(C)cc1NC(=O)CSc1nc(=O)n(Cc2cccnc2)c2c1CCC2	Cruzain inh noDet inconclusive
COc1ccccc1OCCn1c(NC(=O)c2ccccc2)nc2ccccc21	none
O=C(NCc1ccc2[nH]c3c(c2c1)CCCC3)c1ccc(S(=O)(=O)N2CCCCC2)cc1	Cruzain inh noDet inconclusive
CCSc1nnc(NC(=O)c2cc(C)on2)s1	none
CC(=O)N1CC[C@@H]2CC(=O)C[C@@H](C)[C@@H]21	none
